An excerpt weighted towards active compounds, which were near 4.3% of everything screened.
ADAM17 inh: inhibitors of human ADAM17 | P78536 | recombinant ADAM17, EDANS/DABCYL FRET peptide cleavage | inhibition, % at 6.95 µM | 370,000 tested, 0.83% active | AID 720648;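 active = inhibition above the mean of compounds lying between control limits plus 3 SD, set per campaign, cut at about 8.5% in these data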;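 note: 0% = DMSO-only wells as the low control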
ADAM10 inh: ADAM10 inhibition, QFRET primary screen. O14672. recombinant ADAM10, EDANS/DABCYL FRET peptide cleavage, 3 h. inhibition, % at 7 µM. 370,000 tested, 0.62% active. AID 720582;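 active = inhibition above a per-campaign cutoff equal to the mean of compounds falling between control-based bounds plus 3 SD, cut at about 20% in these data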;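 note: 0% = DMSO wells while the 100% control is not disclosed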
Target sequence (O14672 214-748 limits assumed): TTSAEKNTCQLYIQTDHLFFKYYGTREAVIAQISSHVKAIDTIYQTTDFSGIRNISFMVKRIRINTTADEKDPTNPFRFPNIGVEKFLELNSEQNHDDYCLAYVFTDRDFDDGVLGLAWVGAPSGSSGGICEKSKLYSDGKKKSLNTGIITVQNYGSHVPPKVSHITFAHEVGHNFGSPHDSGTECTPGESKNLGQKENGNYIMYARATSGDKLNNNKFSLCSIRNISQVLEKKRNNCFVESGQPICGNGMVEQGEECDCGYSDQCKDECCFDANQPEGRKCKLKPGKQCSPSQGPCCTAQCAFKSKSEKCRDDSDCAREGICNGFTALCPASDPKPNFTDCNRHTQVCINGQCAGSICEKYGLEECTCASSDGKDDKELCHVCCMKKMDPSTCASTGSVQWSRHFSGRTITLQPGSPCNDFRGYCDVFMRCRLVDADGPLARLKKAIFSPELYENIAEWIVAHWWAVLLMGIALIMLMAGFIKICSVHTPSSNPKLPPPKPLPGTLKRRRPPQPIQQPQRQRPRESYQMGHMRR
GRIN3A LBD mod: modulates the human NR3A ligand-binding domain; NR3A LBD differential scanning fluorimetry, Tm shift; 0% = protein alone, 100% = glycine-bound protein; Tm shift relative to glycine control, % at 25 µM; 340,000 tested, 2.5% active;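 active = melting temperature shift of at least 10% of the positive control shift, at one fixed dose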
HGIII-sPLA2 inh: Blocks human group III sPLA2 activity. inhibition, % at 12.2 µM. 370,000 tested, 0.56% active. Q9NZ20. QFRET BODIPY PC-A2 liposome hydrolysis, fluorescence. AID 743126;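 active = inhibition above mean plus 3 SD of compounds lying within the high and low control bounds, cut at about 19% in these data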;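 note: 0% = median of test compound wells and 100% = no enzyme DMSO wells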
FAS TE block: FAS thioesterase (human) inhibition; inhibition, % at 15 µM; 360,000 tested, 0.67% active; recombinant FAS-TE, OMFH fluorogenic substrate, fluorescence endpoint; P49327;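 active = compounds whose normalised, plate-corrected inhibition of enzyme fluorescence in the single-dose primary screen is 50% or more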;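 note: 0% = DMSO with enzyme and 100% = substrate without enzyme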
* marks the source's active call; other numbers are inactive results; i = inactive; . = no result given.

SMILES	ADAM17 inh	ADAM10 inh	GRIN3A LBD mod	HGIII-sPLA2 inh	FAS TE block
CSC1=N/C(=C/c2cccnc2)C(=O)N1Cc1ccccc1	-13.1	-29.2	-3.5	-0.4	-2.8
CCOC(=O)C1=C(c2ccccc2)NC(=S)NC1c1cccc([N+](=O)[O-])c1 (configuration not stated)	2.5	-6.3	14.0*	15.6	4.3
O=C(N/N=C/c1c(O)ccc2ccccc12)c1[nH]ncc1Br	3.3	6.2	29.7*	10.8	0.8
COCCCNc1nc(-c2ccc(Cl)cc2)nc2ccccc12	0.6	4.5	11.7*	-19.7	36.9
O=C(Cc1ccc(F)cc1)N[C@@H]1c2ccccc2CC[C@@H]1O	-1.4	-7.7	4.7	3.8	0.5
CCOc1ccc(NC(=O)Cn2nnc(-c3ccccc3NC(=O)c3cccs3)n2)cc1	-1.2	6.4	15.0*	-3.8	-5.0
Cc1cccc(N2C(=O)C(Cc3ccccc3)NC2=S)c1 (configuration not stated)	2.6	9.5	1.8	0.5	0.9
COc1cccc(/C=N/Nc2ccc([N+](=O)[O-])cn2)c1O	-3.0	-3.2	29.2*	7.0	8.2
COc1ccccc1C(=O)N/N=C/c1c[nH]c2ccccc12	-2.8	-4.3	13.8*	-5.3	-2.5
COc1ccc(NC(=O)c2ccco2)cn1	-2.6	-5.8	-1.5	-1.7	-4.7
O=C(Nc1ccccc1)c1ccc(-c2ccc(Br)cc2)o1	6.2	15.6	18.8*	-11.7	35.8
CCCCCCCCN1C(=O)[C@@H](CC(=O)N2CCN(C(=O)OCC)CC2)C[C@@]2(C(=O)OC)C1=C[C@H](C(C)(C)C)O[C@@H]2C	-0.8	-2.4	.	-4.0	.
COC(=O)C1=C(C(=O)OC)C2CCCC1C1N=NN(c3ccccc3)C21 (configuration not stated)	-0.4	0.8	.	2.2	.
COc1ccc(-c2nc3ccccc3c(=O)n2O)cc1	-3.4	3.4	32.1*	-1.3	1.3
C=CCN1C(=O)[C@@H](CC(=O)N2CCN(C(=O)C3CC3)CC2)[C@]2(C(=O)OC)CCCCC=C12	-1.7	-3.0	.	2.1	.
O=S1(=O)c2ccc(Br)cc2OC[C@@H](Cc2ccccc2)N1Cc1cn(CC2CCCCC2)nn1	4.3	4.6	.	17.7	.
Cc1ccc(N(CCC(=O)O)S(=O)(=O)c2ccc(C)cc2)cc1	-1.4	-12.7	1.0	5.5	-9.6
CC(C)C(=O)N1CC[C@H]2[C@H](CCCN2Cc2cc(F)cc(F)c2)C1	-1.0	-2.9	.	1.4	.
COc1ccc(/C=C2\CC3(OC(=O)c4ccc(F)cc4)CCCN2C3)cc1 (configuration not stated)	3.1	12.8	.	-3.1	.
COc1cccc(/C=N/NC(=O)N/N=C/c2cccc(OC)c2O)c1O	0.5	5.8	34.7*	-4.0	1.5
COc1cc(C(=O)NCc2nc(C)cs2)ccc1OC1CCN(C(C)=O)CC1	-0.2	3.7	11.7*	11.5	-6.4
O=[N+]([O-])c1ccc(NN=Cc2cccc3ccccc23)nc1	-2.8	-11.2	28.7*	-0.2	-3.5
Cc1ccccc1OCc1nc(-c2ccc(NC(=O)c3ccco3)cc2)no1	4.3	-7.0	1.3	-9.3	20.6
Cc1cc(N2CCN(C(c3ccccc3)c3ccccc3)CC2)n2ncnc2n1	1.4	1.5	-5.9	-5.8	53.6*
CCCOc1ccc(-c2c(C(=O)N/N=C/c3ccc(OC)cc3)nnn2-c2nonc2N)cc1	2.5	4.3	10.4*	-12.1	16.5
SMILES	ADAM17 inh	ADAM10 inh	GRIN3A LBD mod	HGIII-sPLA2 inh	FAS TE block
CN1C2CCCC1CC(NC(=O)c1nn(C)c3ccccc13)C2 (configuration not stated)	-4.6	-12.2	.	10.6	.
CCc1nnc(NC(=O)CN2CCOCC2)s1	-2.9	2.9	13.7*	1.9	-11.2
Cc1nc(-c2ccccc2)sc1C(N)=O	-2.5	4.4	19.2*	-0.3	-3.0
CCOc1ccc(NC(=O)CN2C(=O)CSc3ccc(S(=O)(=O)N4CCCC4)cc32)cc1	0.1	5.2	-0.2	-3.9	30.3
CCCCNc1nc(Nc2ccc(C)c(Cl)c2)c2cnn(C)c2n1	-2.3	-5.8	15.4*	-10.9	30.9
CCS(=O)(=O)N(C)C[C@@H]1OCc2ccccc2-c2c(n(C)c3ccccc23)C(=O)N([C@H](C)CO)C[C@@H]1C	-2.1	-20.9	.	9.3	.
COc1cccc(NCc2cc(=O)oc3cc(-c4ccccc4)c(O)cc23)c1	-3.0	-15.5	28.1*	-11.2	-1.3
Cc1ccc(Cn2cc(CN(C3CC3)S(=O)(=O)c3ccccc3Br)nn2)cc1	1.6	4.7	.	-5.3	.
Cc1cc(O)c(NC(=S)NC(=O)c2ccc(-c3ccc(Cl)cc3)o2)cc1C	-31.2	-61.6	30.1*	13.9	17.7
O=C(Nc1cccc([N+](=O)[O-])c1)c1cccc(C(=O)Nc2cccc([N+](=O)[O-])c2)c1	-3.3	6.6	-1.1	-2.4	-4.2
CCOC(=O)c1[nH]c2ccc(F)cc2c1NC(=O)C1=COCCO1	-8.7	-27.0	19.7*	-1.0	1.7
COc1ccccc1/C=C/C(=O)Nc1cccc(C(C)=O)c1	0.4	8.6	21.0*	-5.8	8.7
CCOC(=O)C1=C(C)NC(SCC(=O)OC)=C(C#N)C1c1ccc(C(=O)OC)cc1 (configuration not stated)	-1.2	-8.3	0.2	-0.2	16.3
Cc1ccc(NC(=O)CNC(=O)c2ccc(OC(F)F)cc2)cc1S(=O)(=O)N1CCCCCC1	4.0	-0.8	11.9*	-45.2	16.4
CC(=O)Nc1ccc(NC(=O)CS(=O)(=O)Cc2ccccc2)cc1	-1.6	-3.5	12.6*	8.2	-5.0
COc1ccc(/C=C2\SC(=S)N(CCCCCC(=O)Nc3cc(C)on3)C2=O)cc1OC	2.7	1.4	3.5	2.9	-5.4
O=C(/C=C/c1ccc2c(c1)OCO2)NCCSCc1cccc(Cl)c1	-11.9	-37.4	26.1*	-7.9	27.8
COc1ccc2cc(C(=O)NCCO)sc(=O)c2c1OC	-4.1	-16.4	-0.9	3.5	-9.0
CCN(CC)CCCNC(=S)Nc1ccc(Br)cc1	-0.5	-2.9	1.2	-1.3	-6.1
O=C(N/N=C/c1c[nH]c2ccccc12)c1ccccc1	-1.9	-2.5	18.1*	11.2	-7.0
CCC(Oc1ccccc1)C(=O)Nc1ccccc1C(=O)N1CCN(C)CC1 (configuration not stated)	-0.1	-5.3	11.1*	-3.6	-3.0
N#Cc1ccccc1N1CCN(S(=O)(=O)c2ccc3c(c2)CCC(=O)N3)CC1	-4.2	-21.8	.	-3.6	.
CCOC(=O)Cc1nc(N2CCCN(C(C)=O)CC2)c2c(C)c(C(=O)OCC)sc2n1	-6.9	-39.8	.	4.2	.
COc1ccc(C=NNC(=S)NN=Cc2ccc(OC)c(OC)c2)cc1OC	-10.8	-43.3	-26.4	17.2	-6.2
Nc1n[nH]c(C2CC2)c1N=Nc1ccc(Cl)c(Cl)c1	2.8	6.7	33.0*	-6.1	35.5
COc1ccc(NC(=O)CCC(=O)OCc2ccc([N+](=O)[O-])cc2)cc1	-1.1	-4.4	19.9*	4.2	6.1

Screening results (PubChem BioAssay)
